Where “and” joins values, the source holds several entries; their conditions need not be identical. Identical values can stand only once. Unmarked numbers belong to inactive results. Records with an inconclusive call do not appear. Calls of active or inactive are those of the source. The call rests on the fitted dose curve; in most records, active means well fitted curve in the direction sought with a large enough effect; inconclusive means small, poorly fitted or top-dose-only effect, or another doubt; inactive means no such curve, though single readings can be large; an effect the other way counts as inactive or inconclusive.
Legend:
[1] = biological target: Cytochrome P450 3A4 (Homo sapiens) (UniProt P08684); assay: qHTS Assay for Inhibitors and Substrates of Cytochrome P450 3A4 (AID 884); details: recombinant CYP3A4, Luciferin-PPXE luminescence; series mostly up to 57.1 µM; further: nearly all actives have a fitted effect of over 50% in size; further: potency means the concentration at half of the fitted maximal effect
Sequence of Cytochrome P450 3A4 (Homo sapiens) (P08684 whole entry, looked up): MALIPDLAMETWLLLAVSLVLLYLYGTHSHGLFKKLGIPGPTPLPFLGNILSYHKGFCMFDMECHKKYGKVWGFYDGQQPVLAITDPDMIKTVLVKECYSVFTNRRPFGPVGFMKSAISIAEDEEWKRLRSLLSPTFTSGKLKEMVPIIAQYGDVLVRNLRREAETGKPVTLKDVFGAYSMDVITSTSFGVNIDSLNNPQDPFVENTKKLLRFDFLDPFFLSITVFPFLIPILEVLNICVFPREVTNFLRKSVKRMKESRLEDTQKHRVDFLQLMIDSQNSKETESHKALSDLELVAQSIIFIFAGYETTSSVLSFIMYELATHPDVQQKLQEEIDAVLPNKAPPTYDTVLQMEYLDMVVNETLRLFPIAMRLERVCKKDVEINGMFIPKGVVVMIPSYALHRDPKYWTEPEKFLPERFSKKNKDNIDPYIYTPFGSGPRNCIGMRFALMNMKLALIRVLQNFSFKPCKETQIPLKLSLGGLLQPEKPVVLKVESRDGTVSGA
Method in brief: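 20 nM human CYP3A4 with 25 uM Luciferin-PPXE (at KM) in 200 mM KPO4, preincubated 10 min with compound; NADPH regeneration started a 60 min RT reaction. Luciferin detected by luminescence, normalized to 57 uM ketoconazole as full inhibition.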

[2] = biological target: Cytochrome P450 3A4 (Homo sapiens) (UniProt P08684); assay: qHTS Assay for Activators of Cytochrome P450 3A4 (AID 885); details: recombinant CYP3A4, Luciferin-PPXE luminescence, 60 min; series mostly up to 57.1 µM; further: nearly all actives have a fitted effect of over 65% in size
Method in brief: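 Human CYP3A4 (20 nM) with Luciferin-PPXE at 25 uM (its KM) in 200 mM KPO4; 10 min compound preincubation, then NADPH regeneration and 60 min reaction at RT. Luciferin read by luminescence; normalized to 57 uM ketoconazole full inhibition.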

Row | Structure (SMILES) | Potency [1] | Potency [2] | activity change, positive = activation [2]
1 | NC(=O)NCC1CC1 | inactive |  | 
2 | COC(=O)[C@@H]1C[C@@]2(O)[C@H](O)[C@H](O)[C@H](O)C[C@H]2N1Cc1ccc(C)s1 | inactive |  | 
3 | CN(C)/C=N/c1cc(=O)[nH]c(=O)n1Cc1ccccc1 | inactive |  | 
4 | COC(=O)N1[C@H](Cc2ccccc2)C=C[C@]1(C)C(=O)NCc1ccc(N(C)C)cc1 | 0.794 µM (active) | inactive | 
5 | CO[C@H]1COC(=O)C/C=C\[C@H](C)[C@@H](NS(=O)(=O)c2ccc(C)cc2)COC(=O)CCC[C@@H]1C | 3.98 µM (active) |  | -92.6% [at 11.4 µM]
6 | CO[C@@H]1COC(=O)C/C=C\[C@H](C)[C@@H](NS(=O)(=O)c2ccc(C)cc2)COC(=O)C/C=C\[C@@H]1C | 3.98 µM (active) and 3.16 µM (active) |  | -70.4% [at 11.4 µM] and -70.5% [at 11.4 µM]
7 | CCC1=C(OC(=O)N(CC)CC)N2C(=O)OC(=NCC3CC3)[C@]2(C)[C@H]2C1=CC[C@H]1C(=O)NC(=O)[C@H]12 | 10 µM (active) | inactive | 
8 | CC(=O)OC[C@@H]1O[C@H](CCO/N=C(\C)CCC(=O)OC[C@@H]2O[C@H](C#Cc3ccccc3)C=C[C@@H]2Oc2ccc(C)cc2)C=C[C@@H]1OC(C)=O | 3.16 µM (active) |  | -92.8% [at 11.4 µM]
9 | COC(=O)[C@@H]1C[C@@]2(O)[C@H](O)[C@H](O)[C@H](O)C[C@H]2N1Cc1ccccc1OS(=O)(=O)c1ccc(C)cc1 | 7.94 µM (active) | inactive | 
10 | COCCN=C1OC(=O)N2C(=O)C3=C4C(C[C@H]5C(=O)N(c6ccccc6)C(=O)[C@H]5[C@H]4[C@@]12Cc1ccccc1)[C@H]1C(=O)N(c2ccccc2)C(=O)[C@H]1[C@H]3C (stereo not given in full) | 5.01 µM (active) | inactive | 
11 | COC(=O)[C@@H]1C[C@@H]2CC[C@@H](O)C[C@@H]2N1Cc1ccc(OC)cc1 | 15.8 µM (active) | inactive | 
12 | CCC1=C2CC[C@H]3C(=O)N(c4ccccc4)C(=O)[C@H]3[C@H]2[C@@]2(Cc3ccccc3)C(=O)N(CC(=O)OC)C(=O)N2C1=O | 3.98 µM (active) | inactive | 
13 | FC(F)(F)c1ccc(CN2C[C@@H]3C(c4ccc(Cl)nc4)C4(c5cccnc5)CC3(C4)[C@H]2c2ccccc2)cc1 (stereo not given in full) | 15.8 µM (active) | inactive | 
14 | COC(=O)[C@@H]1C[C@H]2CC[C@H](O)C[C@H]2N1Cc1ccc(C(C)(C)C)cc1 | 5.01 µM (active) | inactive | 
15 | COC(=O)C/C=C\[C@@H](C)[C@@H](/C=N\O[C@@H](C)CN1CCCCc2nc(C)c(C)cc21)NS(=O)(=O)c1ccc(C)cc1 | 3.98 µM (active) |  | -78.5% [at 11.4 µM]
16 | CNC1=C(Br)C(=O)c2ccncc2C1=O | 1.26 µM (active) | inactive | 
17 | CCC1=C2CC[C@H]3C(=O)N(CC)C(=O)[C@H]3[C@H]2[C@@]2(Cc3ccccc3)C(=O)N(CC3CC3)C(=O)N2C1=O | 2.51 µM (active) | inactive | 
18 | CCC1=C(OC(=O)N(CC)CC)N2C(=O)OC(=NCc3ccccc3)[C@]2(C)[C@H]2C1=CC[C@H]1C(=O)N(c3ccccc3)C(=O)[C@H]12 | 2.51 µM (active) | inactive | 
19 | CCCNC(=O)OC[C@H]1O[C@@H](CCO/N=C2/[C@H]3O[C@@H]3[C@@H](O)[C@H]3[C@H]2CCn2c(=O)n(-c4ccccc4)c(=O)n23)C=C[C@@H]1Oc1ccc(OC)cc1 | 3.16 µM (active) |  | -85.3% [at 11.4 µM]
20 | CCC1=C(OC(=O)N(CC)CC)N2C(=O)OC(=NCCOC)[C@]2(Cc2ccccc2)[C@H]2C1=CC[C@H]1C(=O)N(CC(=O)OC)C(=O)[C@H]12 | 6.31 µM (active) | inactive | 
21 | CCC1=C(OC(=O)N(CC)CC)N2C(=O)OC(=NCC(=O)OC)[C@]2(Cc2ccccc2)[C@H]2C1=CC[C@H]1C(=O)N(c3ccccc3)C(=O)[C@H]12 | 3.16 µM (active) | inactive | 
22 | COC(=O)c1cccc(C23CC4(C2)[C@H](CN(C)[C@@H]4c2ccccc2)C3c2ccc(C(F)(F)F)cc2)c1 (stereo not given in full) | 12.6 µM (active) | inactive | 
23 | CCC1=C(OC(=O)N(CC)CC)N2C(=O)OC(=NCCOC)[C@]2(C)[C@H]2C1=CC[C@H]1C(=O)N(CC)C(=O)[C@H]12 | 7.94 µM (active) | inactive | 
24 | FC(F)(F)c1ccc(C2[C@H]3CN(CC4CCCCC4)[C@H](c4ccccc4)C34CC2(c2cccnc2)C4)cc1 (stereo not given in full) | 15.8 µM (active) | inactive | 

Reference: PubChem BioAssay (NCATS)
